The list is not random: actives were taken first. Their share in the collection is about 18%.
KAT2A inh: GCN5L2 (KAT2A) acetyltransferase inhibition; Q92830; GCN5L2 HAT assay, ThioGlo1 CoA-SH fluorescence; Potency, µM (series often up to 58.9 µM), without a hit: top-dose activity change, negative = inhibition, most hits filed as inhibitors; actives 0.21% (n = 390,000)
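Compounds, pin-transferred from DMSO stocks, meet 20nM GCN5L2 for 15 min before the reaction begins with H3(1-25) peptide (75uM) and acetyl-CoA (70uM). Thiol-reactive ThioGlo1 reports CoA release over 20 min at room temperature.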
VDR inh: inhibitors of human vitamin D receptor; P11473; VDR-SRC2-3 peptide fluorescence polarization, 2 h; Potency, µM, for inactives: max response, negative = inhibition, hits mostly inhibitors; actives 0.93% (n = 400,000)
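Fluorescence polarization assay measuring small-molecule disruption of VDR binding to the coregulator peptide SRC2-3. Compounds were pin-transferred (23 nl) into the reagent mix and incubated 2 h at room temperature before reading.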
TDP1 inh: inhibitors of human tyrosyl-DNA phosphodiesterase TDP1. Potency, µM (doses to about 130 µM), inactives show at the highest dose activity change, negative = inhibition, most hits filed as inhibitors. recombinant TDP1, AlphaScreen DNA substrate cleavage. actives 0.28% (n = 350,000). AID 485290. Q9NUW8; also: nearly all actives have a fitted effect of over 40% in size
Target sequence (Q9NUW8 whole entry, looked up): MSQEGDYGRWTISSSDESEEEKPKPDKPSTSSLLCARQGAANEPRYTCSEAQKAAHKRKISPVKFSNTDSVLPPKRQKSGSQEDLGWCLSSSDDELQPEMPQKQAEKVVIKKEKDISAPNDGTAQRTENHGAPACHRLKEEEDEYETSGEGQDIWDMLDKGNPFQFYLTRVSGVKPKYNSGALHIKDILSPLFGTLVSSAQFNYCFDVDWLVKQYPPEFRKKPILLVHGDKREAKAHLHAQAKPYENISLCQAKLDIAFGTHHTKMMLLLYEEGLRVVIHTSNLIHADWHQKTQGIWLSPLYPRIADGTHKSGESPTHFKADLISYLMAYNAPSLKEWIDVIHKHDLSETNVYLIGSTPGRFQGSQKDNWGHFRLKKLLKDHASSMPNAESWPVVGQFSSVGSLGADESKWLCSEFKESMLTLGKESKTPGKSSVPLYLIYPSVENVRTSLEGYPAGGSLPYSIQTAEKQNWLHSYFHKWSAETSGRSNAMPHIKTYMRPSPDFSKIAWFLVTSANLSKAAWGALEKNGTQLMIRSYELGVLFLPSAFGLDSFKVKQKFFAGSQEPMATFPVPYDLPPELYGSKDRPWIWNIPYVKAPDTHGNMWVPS
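Signal: AlphaScreen proximity between streptavidin donor and anti-FITC acceptor beads on intact substrate. Reaction: Tdp1 1 nM, substrate 15 nM final, 5 min RT after 15 min compound preincubation.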
PLK1 PBD inh: inhibitors of human PLK1 polo-box domain binding | P53350 | Plk1 PBD binding of FITC phosphopeptide, fluorescence polarization | Potency, µM, without a hit: max response, negative = inhibition, most hits filed as inhibitors | actives 2.8% (n = 360,000); also: series mostly up to about 57 µM; nearly all actives have a fitted effect of over 65% in size
DT40 TDP1 CPT: DT40-hTDP1 cell growth loss with CPT; Potency, µM (series often up to 46.2 µM), for the others: at the highest dose activity change, negative = growth inhibition, usual class: inhibitors; chicken DT40 Tdp1-/-;hTDP1 cells + 20 nM CPT, ATP luminescence, 48 h; actives 12% (n = 420,000); AID 686979; also: nearly all actives have a fitted effect of over 55% in size
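Chicken DT40 Tdp1-/- cells complemented with human TDP1, 400 cells/well, exposed to compounds plus 20 nM camptothecin for at least 48 h at 37 C; viability read as ATP content by CellTiter-Glo luminescence.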
TDP1 cell noCPT: qHTS for Inhibitors of human tyrosyl-DNA phosphodiesterase 1 (TDP1): qHTS in cells in absence of CPT. Potency, µM (series often up to 46.2 µM), for the others: at the top dose activity change, negative = growth inhibition, usual class: inhibitors. actives 15% (n = 420,000). DT40 Tdp1-/- hTDP1 cells, no CPT, ATP luminescence, 48 h. AID 686978, 2013; also: nearly all actives have a fitted effect of over 55% in size
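Chicken DT40 Tdp1-/- cells complemented with human TDP1, screened without camptothecin (DMSO vehicle only), 400 cells/well. Compounds pin-transferred, cells incubated at 37 °C for at least 48 hr. Growth read as ATP-dependent luminescence (CellTiter-Glo, 30 min at RT).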
* marks the source's active call; other numbers are inactive results; ? = inconclusive; / = not tested or not shown; [ ] = dose if it differs, or a comment. Calls follow the shape of the dose curve; as a rule, active = well fitted curve in the direction sought with a large enough effect; inconclusive = small, poorly fitted or top-dose-only effect, or another doubt; inactive = no such curve, though single readings can be large; an effect the other way counts as inactive or inconclusive. % is scaled to controls: 0 for no effect and ±100 for the full control effect; potency is read from the fitted curve at half-maximal effect.

SMILES	KAT2A inh	VDR inh	TDP1 inh	PLK1 PBD inh	DT40 TDP1 CPT	TDP1 cell noCPT
O=C(CN1CCCN(Cc2ccccc2Cl)S1(=O)=O)Nc1ccc2c(c1)OCCO2	-1%	3%	9%	/	?	-25%
O[C@@](CCN1CCCCC1)(c1ccccc1)[C@@H]1C[C@H]2C=C[C@@H]1C2	-28%[21.4 µM]	5%	13%[21 µM]	/	/	/
O=C1c2cccc3cccc(c23)C(=O)N1CC1CCN(S(=O)(=O)c2ccc(F)cc2)CC1	-27%	-3%	3%	0%	?	12µM*
CCCCC(=O)NCCNc1nc2c(c(=O)n(C)c(=O)n2C)n1Cc1ccccc1	2%	7%	2%	-13%	?	?
O=C(/C=C/c1ccccc1)Nc1ccc2c(c1)OCCO2	-11%	-2%	5%	-6%	-4%	2%
Cc1cc(C)c2c(c1)/C(=c1/sc3n(c1=O)CN(c1ccccc1)CN=3)C(=O)N2	-4%	-11%	?	5%	10µM*	16µM*
CCOC(=O)C(=NCCOC)NNc1cc(Cl)ccc1Cl	-12%	-10%	0%	-4%	-19%	?
Cc1ccc(NC(=O)CC2Nc3cccc4cccc(c34)NC2=O)cc1 (centres undefined)	0%	-22%	7%	/	?	6.5µM*
Oc1c(Br)cc(Br)cc1-c1nc2ccccc2s1	2%	-3%	-5%[12.3 µM]	/	-11%	-9%
COc1ccc(O[C@H]2C=C[C@@H](c3ccccc3)O[C@H]2COC(=O)CC/C(C)=N\OC[C@@H](O)COCc2ccco2)cc1	/	/	12%[21 µM]	/	/	/
CN(Cc1ccco1)c1ncnc2ccc(-c3cccnc3)cc12	-5%	?	-7%[56.1 µM]	/	15µM*	18µM*
O=C(/C=C/[C@H]1O[C@@H](n2cnc3c(NC(=O)c4ccccc4)ncnc32)[C@H](O)[C@@H]1O)NCCc1ccc(F)cc1	/	/	/	0%	13%	29%
Cc1ccc(N2CCN(C(=O)C3CCN(S(=O)(=O)c4ccc5c(c4)oc(=O)n5C)CC3)CC2C)cc1 (centres undefined)	-1%	-5%	4%	/	5.8µM*	3.7µM*
COc1ccc(-c2noc(N3CCC(C(=O)N4CCN(c5ccccn5)CC4)CC3)n2)cc1	-5%	9%	7%	0%	23µM*	10µM*
O=C(Nc1cccc(S(=O)(=O)N2CCCCCC2)c1)c1cc(=O)c2ccccc2o1	-5%	-14%	7%	-9%	23µM*	13µM*
Cc1cc(N(C)C(=O)c2ccc3c(c2)S(=O)(=O)c2cc(Cl)ccc2C3=O)c(C(F)(F)F)o1	-2%	-13%	1%	1%	-12%	-24%
CCn1cc(C(=O)NCc2ccc3c(c2)OCO3)c(=O)c2cc(S(=O)(=O)N(C)C)ccc21	-6%	-8%	8%	-4%	?	18µM*
CCOc1cc2c(cc1O)C(=NOC)CC1C2CCC2(C)C(O)CCC12 (centres undefined)	/	3%	/	-2%	0.92µM*	0.82µM*
CCC(=O)Nc1ccc2nc(SCCOc3ccc(C)cc3OC)sc2c1	-4%	1%	6%	/	?	15µM*
Clc1ccccc1CNCC1CCC(CNCc2ccccc2Cl)CC1 (centres undefined)	-9%	-1%	-8%[56.1 µM]	/	3µM*	3µM*
CC(C)C(=O)Nc1ccc2nc(SCC(=O)N3CCc4ccccc43)sc2c1	-10%	4%	-4%	/	10µM*	4.1µM*
Cc1ccc(CNC(=O)CN2C(=O)CCn3nc(-c4ccccc4)cc32)cc1	-24%	10%	-1%	/	-15%	-17%
Cc1ccc(C)n1-c1nnc(N2CCCC(C(=O)NCc3ccc(Cl)cc3)C2)s1 (centres undefined)	-4%	5%	8%	/	?	9.2µM*

Screens from PubChem BioAssay.
